# Experimental data from the supplement of paper PMC12067926.
# Unmarked numbers belong to inactive results.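 The calls were made as follows: active = growth AUC significantly below the DMSO wells by Dunnett test; inactive = the rest.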
# Tested on: Community 10
# Experiment: relative growth (AUC of 72 h growth curve relative to DMSO control, dAUC) (ratio); higher = more growth (less inhibition), active = hit call of the paper
# Conditions: 20 µM
# Procedure: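 Environmental bacterial isolates (Iceland stream sediment and Silwood Park soil) and whole stream-sediment communities were grown in LB from a 1:100 dilution with each pesticide at 20 µM (1% DMSO). A600 was read hourly for 72 h and the area under a spline-fitted growth curve (AUC) was computed. dAUC is the mean AUC of 3 biological replicates divided by the mean AUC of the DMSO controls. Significance was tested by Dunnett's test against the DMSO control.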
row,SMILES,relative growth
1,O=C(Nc1ccccc1-c1ccc(Cl)cc1)c1cccnc1Cl,1.05
2,COC(=O)NC(=S)Nc1ccccc1NC(=S)NC(=O)OC,0.99
3,CCCCCCCCCCCCNC(=N)N,0.505 (active)
4,CCCCC(C#N)(Cn1cncn1)c1ccc(Cl)cc1 (stereo not given),0.956
5,COc1ccc(-c2ccccc2)cc1NNC(=O)OC(C)C,0.782
6,Cc1cccc2sc3nncn3c12,0.867
7,CC(C)OC(=O)C(C(=O)OC(C)C)=C1SCCS1,0.804
8,N#C/N=C1\SCCN1Cc1ccc(Cl)nc1,1.02
9,C#CCN1C(=O)COc2cc(F)c(N3C(=O)C4=C(CCCC4)C3=O)cc21,0.871
10,Cc1cc(C(F)(C(F)(F)F)C(F)(F)F)ccc1NC(=O)c1cccc(I)c1C(=O)NC(C)(C)CS(C)(=O)=O,1.21
11,CC1(C)C(C(=O)OC(C#N)c2cccc(Oc3ccccc3)c2)C1(C)C (stereo not given),0.908
12,CCCCc1c(C)nc(NCC)nc1OS(=O)(=O)N(C)C,0.816
13,COP(N)(=O)SC (stereo not given),0.803
14,CC1(C)[C@H](C(=O)O[C@H](C#N)c2cccc(Oc3ccccc3)c2)[C@@H]1C=C(Br)Br,0.964
15,CC[C@H]1CCC[C@H](O[C@H]2CC[C@H](N(C)C)[C@@H](C)O2)[C@@H](C)C(=O)C2=C[C@@H]3[C@@H](C=C(C)[C@@H]4C[C@@H](O[C@@H]5O[C@@H](C)[C@H](OC)[C@@H](OC)[C@H]5OC)C[C@@H]34)[C@@H]2CC(=O)O1.CC[C@H]1CCC[C@H](O[C@H]2CC[C@H](N(C)C)[C@@H](C)O2)[C@@H](C)C(=O)C2=C[C@H]3[C@@H]4C[C@H](O[C@@H]5O[C@@H](C)[C@H](OC)[C@@H](OC)[C@H]5OC)C[C@H]4C=C[C@H]3C2CC(=O)O1,0.772
16,O=C(NC(=O)c1c(F)cccc1F)Nc1ccc(Cl)cc1,0.795
17,OC(Cc1ccccc1Cl)(Cn1nc[nH]c1=S)C1(Cl)CC1 (stereo not given),0.945
18,COCC(C)N(C(=O)CCl)c1c(C)csc1C (stereo not given),0.97
19,CCOCN(C(=O)CCl)c1c(C)cccc1CC,0.858
20,Fc1ccc(Oc2ccnc3cc(Cl)cc(Cl)c23)cc1,0.887

row,SMILES,relative growth
1,Oc1ccccc1-c1ccccc1,0.954
2,CNC(=O)c1cc(C#N)cc(C)c1NC(=O)c1cc(Br)nn1-c1ncccc1Cl,0.859
3,O=C1C2(Cl)C3(Cl)C4(Cl)C(Cl)(Cl)C5(Cl)C3(Cl)C1(Cl)C5(Cl)C24Cl (stereo not given),0.82
4,CNC(=O)c1cc(Cl)cc(C)c1NC(=O)c1cc(Br)nn1-c1ncccc1Cl,1.14
5,CCc1cccc(C)c1N(C(=O)CCl)[C@@H](C)COC,0.929
6,CCCCN(CCCC)SN(C)C(=O)Oc1cccc2c1OC(C)(C)C2,0.824
7,CN1COCN(Cc2cnc(Cl)s2)/C1=N\[N+](=O)[O-],0.777
8,CON(C)C(=O)Nc1ccc(Cl)c(Cl)c1,1.03
9,O=C(O)COc1ccc(Cl)cc1Cl,0.98
10,CCc1cnc(C2=NC(C)(C(C)C)C(=O)N2)c(C(=O)O)c1 (stereo not given),1.1
11,CNC(=O)Oc1cccc(/N=C/N(C)C)c1,0.8
12,Fc1ccc([C@]2(Cn3cncn3)O[C@H]2c2ccccc2Cl)cc1 (racemic),0.962
13,CCSC(C)CC1CC(=O)C(/C(CC)=N/OC/C=C/Cl)=C(O)C1 (mixture of isomers),0.965
14,CCOC(=O)CC(SP(=S)(OC)OC)C(=O)OCC (stereo not given),0.992
15,CCC(=O)Nc1ccc(Cl)c(Cl)c1,0.919
16,COP(=O)(NC(C)=O)SC (stereo not given),0.781
17,CC(COc1ccc(Oc2ccccc2)cc1)Oc1ccccn1 (stereo not given),1.01
18,OC(Cn1cncn1)(c1ccc(F)cc1)c1ccccc1F (stereo not given),1.09
19,CC(C)OC(=O)Nc1cccc(Cl)c1,1.17
20,O=[N+]([O-])/N=C1\NCCN1Cc1ccc(Cl)nc1,1.23
